Reference: PubChem BioAssay (NCATS)
Records with an inconclusive call do not appear. Values without a mark were called inactive. Active and inactive are the calls of the source. Calls come from the whole dose curve; as a rule, active = well fitted inhibition curve with a large enough effect; inconclusive = small, poorly fitted or top-dose-only effect; inactive = flat fitted curve, though single readings scatter.

target: Calcium and integrin-binding protein 1 (Homo sapiens) (UniProt Q99828); assay: Primary qHTS for Identification of Calcium Integrin Binding Protein 1 (CIB1) Competitor (AID 1508620); settings: CIB1-GST / FITC-alphaIIb peptide fluorescence polarization; series mostly up to 57.7 µM;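 note: GST tagged CIB1 binding a fluorescein labelled alphaIIb integrin peptide tracer; top concentration of the series differs between compounds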
Text: Assay Provider: Ulhas P. Naik, PhD Sidney Kimmel Medical College Thomas Jefferson University, Philadelphia, PA Primary function of platelets is to maintain hemostasis. At the site of vascular injury, platelets adhere to adhesive proteins such as collagen and von Willebrand factor. Adherent platelets are activated and generate soluble platelet agonists such as thrombin, ADP and thromboxane A2. Following exposure of circulating platelets to these agonists, results in platelet shape change, granule secretion and activation of platelet integrin alphaIIb-beta3. Ligand binding to activated integrin alphaIIb-beta3 triggers outside-in signaling, leading to platelet aggregation, stabilization of platelet plug, and clot retraction. Upon atherosclerotic plaque rupture also causes platelet plug formation, which underlies a number of cardiovascular diseases such as myocardial infraction and stroke. A number of anti-platelet drugs such as aspirin, clopidogrel, prasugrel, vorapaxar, and eptifibatide are currently available to prevent the thrombotic complications. However, these anti-platelet agents have several limitations including inherent variability in individual responses, developing resistance, and serious bleeding side effects. For these reasons they are not suitable for long-term protection. Based on the experiences with current anti-platelet drugs, it appears that the most useful therapeutic approach is to intersect the secondary responses such as integrin outside-in signaling or recruitment of platelets by TxA2 and secreted ADP. Compounds, which can largely preserve the primary hemostatic function of platelets but inhibit secondary response will be most desired therapeutic agents for treatment of cardiovascular disease. CIB1 is a calcium integrin binding protein, which specifically interact with the alphaIIb subunit of integrin alphaIIb-beta3. Binding of CIB1 to alphaIIb regulates the outside-in signaling in platelets, which is needed for thrombus stabilization and thrombus growth. […] Therefore, we propose that discovery of a small molecule that can prevent the association of CIB1 and alphaIIb-beta3 will be a potential anti-platelet agent that can block the thrombus formation without undue effect on hemostasis. Reference: [1] Naik MU, Nigam A, Manrai P, et al. CIB1 deficiency results in impaired thrombosis: the potential role of CIB1 in outside-in signaling through integrin alpha IIb beta 3. J Thromb Haemost.
PROTOCOL TABLES SEQUENCE No. (1, 2, 3, etc.); […] (e.g., Cells, Incubation, Reagent, etc.); VALUE and DESCRIPTION. 1; Reagent; 3 uL; Protein or buffer (4/3x) 2; Compound; 46 nL; Control inhibitor / compound library 3; Time; 15 min; Room temperature incubation 4; Reagent; 1 uL; Fluorescent labeled peptide (4x) 5; Time; 1000 rpm; Centrifuge 6; Time; 15 min; Room temperature incubation 7; Detection; Ex 480/ Em 540; ViewLux Fluorescence Read NOTES (numbers refer to sequence above) 1; Protein Mixture: C1B1-GST (final concentrations of 1 uM). […] 3; Room temperature incubation. 4; Fluorescent Labeled Peptide: FITC-aIIb (final concentration of 100 nM). Sequence of alphaIIb peptide: Acetyl-[…]-FITC (purity is 95.83%). 5; Centrifuge 1000 rpm (164 g) for 15 seconds. 6; Room temperature incubation. 7; ViewLux Fluorescent Polization Read: excitation = 480(20) / emission = 540(25) S and P; FITC Dichroic mirror.
% is set by controls: 0 for no effect and ±100 for the full control effect.

Chain of Calcium and integrin-binding protein 1 (Homo sapiens) (Q99828 whole entry, looked up): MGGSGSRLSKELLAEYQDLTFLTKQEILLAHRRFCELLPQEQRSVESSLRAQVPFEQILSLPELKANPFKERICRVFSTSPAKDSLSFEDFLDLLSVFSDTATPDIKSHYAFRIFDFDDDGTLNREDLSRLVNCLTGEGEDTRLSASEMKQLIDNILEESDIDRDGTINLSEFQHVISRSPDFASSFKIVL

Structure (SMILES) | outcome | activity change, negative = inhibition
O=C(O)CCCc1c[nH]c2ccccc12 | inactive | 
CNC(=O)c1c(F)cccc1Nc1nc(Nc2cc3c(cc2OC)CCN3C(=O)CN(C)C)nc2[nH]ccc12 | inactive | 
COc1ccc(C(=O)CC2(O)C(=O)Nc3c(Cl)ccc(Cl)c32)cc1 (stereo not given) | inactive | 
COc1cc(C)c(Sc2cnc(NC(=O)c3ccc(CNC(C)C(C)C)cc3)s2)cc1C(=O)N1CCN(C(C)=O)CC1 (stereo not given) | inactive | 
O=c1c2ccccc2nc2n1CCc1c-2[nH]c2ccccc12 | inactive | 
Clc1cccc(-c2nnnn2Cc2cccnc2)c1Cl | inactive | 
Cc1cc(Nc2cc(CN3CCOCC3)c3nc(C)c(Cc4ccc(Cl)cc4F)n3n2)n[nH]1 | inactive | 
COc1ccc2c(c1)CC[C@@H](CN(C)CC(=O)O)[C@H]2c1ccccc1 | inactive | 
Nc1cccc(-c2cc3c(Oc4cccc(O)c4)ncnc3[nH]2)c1 | inactive | 
O=C(Nc1nc2cccc(-c3ccc(CN4CCS(=O)(=O)CC4)cc3)n2n1)C1CC1 | inactive | 
Nc1nccc(Oc2ccc(NC(=O)c3c[nH]cc(-c4ccc(F)cc4)c3=O)cc2F)c1Cl | inactive | 
CC(C)=CCCC(C)=CCCC(C)=CCSc1ccccc1C(=O)O | inactive | 
CC(C)(C)OC(=O)Nc1ccc(-c2cc(C(=O)NCCCCCCC(=O)NO)no2)cc1 | inactive | 
CN(C)CCCN=c1c2ccccc2n(C)c2[nH]c(=O)n(C)c(=O)c12 | inactive | 
CC(C)(C)c1cc(C(C)(C)C)c(NC(=O)c2c[nH]c3ccccc3c2=O)cc1O | inactive | 
COc1c(N2C[C@@H]3CCCN[C@H]3C2)c(F)cc2c(=O)c(C(=O)O)cn(C3CC3)c12 | inactive | 
CCCCCCCCCC(=O)N[C@@H](Cc1c[nH]c2ccccc12)C(=O)N[C@H](CC(N)=O)C(=O)N[C@@H](CC(=O)O)C(=O)N[C@@H]1C(=O)NCC(=O)N[C@@H](CCCN)C(=O)N[C@@H](CC(=O)O)C(=O)N[C@H](C)C(=O)N[C@@H](CC(=O)O)C(=O)NCC(=O)N[C@H](CO)C(=O)N[C@@H]([C@@H](C)CC(=O)O)C(=O)N[C@@H](CC(=O)c2ccccc2N)C(=O)O[C@@H]1C | inactive | 
O=C(Nc1cc(C(F)(F)F)cc(C(F)(F)F)c1)c1cc(Cl)ccc1O | inactive | 
Cc1c(CN2CCN(S(C)(=O)=O)CC2)sc2c(N3CCOCC3)nc(-c3cnc(N)nc3)nc12 | inactive | 
COCCn1c2c([n+](Cc3cnccn3)c1C)C(=O)c1ccccc1C2=O | inactive | 

Structure (SMILES) | outcome | activity change, negative = inhibition
CC(=O)OCC(=O)[C@@]1(O)[C@H](C)C[C@H]2[C@@H]3C=C(C)C4=Cc5c(cnn5-c5ccccc5)C[C@]4(C)[C@@H]3[C@@H](O)C[C@@]21C | inactive | 
C=C1C(=CC=C2CCCC3(C)[C@@H]([C@H](C)C=CC=CC(O)(CC)CC)CC[C@@H]23)C[C@@H](O)C[C@@H]1O (stereo not given in full) | inactive | 
CC(C)c1noc(N2CCC(COc3ccc(-c4ccc(S(C)(=O)=O)cc4)nc3)CC2)n1 | inactive | 
COc1cc2c(Oc3ccc(-c4cnc(Nc5ccc(F)cc5)n(C)c4=O)cc3F)ccnc2cc1OCCCN1CCOCC1 | inactive | 
O=C(CCCCCCNC(=O)c1cnc(N(c2ccccc2)c2ccccc2)nc1)NO | inactive | 
COc1ccc(CC2c3cc(OC)c(OC)cc3CC[N+]2(C)CCC(=O)OCCCCCOC(=O)CC[N+]2(C)CCc3cc(OC)c(OC)cc3C2Cc2ccc(OC)c(OC)c2)cc1OC (stereo not given) |  | -3.2% [at 6.45 µM]
Nc1nc(-c2nn(Cc3ccccc3F)c3ncccc23)nc(N)c1N1CCOCC1 | inactive | 
Cn1c2ccccc2c2c3c(c4c5ccccc5n(CCC#N)c4c21)CNC3=O | inactive | 
COc1cc(-c2nn(C3CCC(N4CCN(C(C)=O)CC4)CC3)c3ncnc(N)c23)ccc1NC(=O)c1cc2ccccc2n1C (stereo not given) | inactive | 
CC[C@@]1(O)C(=O)OCc2c1cc1n(c2=O)Cc2cc3cc(O)ccc3nc2-1 | inactive | 
COc1cc2c(NC3CCN(C(C)C)CC3)nc(C3CCCCC3)nc2cc1OCCCN1CCCC1 | inactive | 
CNC(=O)c1nn(C)c2c1C(C)(C)Cc1cnc(Nc3ccc(N4CCN(C)CC4)cc3)nc1-2 | inactive | 
Cc1nc2ccc(CN(C)c3ccc(C(=O)N[C@@H](CCC(=O)O)C(=O)O)s3)cc2c(=O)[nH]1 | inactive | 
CC1(C)CCC(c2ccc(Cl)cc2)=C(CN2CCN(c3ccc(C(=O)NS(=O)(=O)c4ccc(N[C@H](CCN5CCOCC5)CSc5ccccc5)c(S(=O)(=O)C(F)(F)F)c4)cc3)CC2)C1 | inactive | 
Cc1ccc(C(N)=O)cc1Nc1nccc(-c2cn(C(C)C)c3cnccc23)n1 | inactive | 
COc1cc2c(Oc3ccc4[nH]c(C)cc4c3F)ncnc2cc1OCCCN1CCCC1 | inactive | 
COc1cc(=C2C=c3ccccc3=N2)[nH]c1=Cc1[nH]c(C)cc1C | inactive | 
COc1ccc(F)c(F)c1C(=O)c1cnc(NC2CCN(S(C)(=O)=O)CC2)nc1N | inactive | 
NCC(=O)Nc1ccc(-n2nc(C(F)(F)F)cc2-c2ccc3c(ccc4ccccc43)c2)cc1 | inactive | 
Cc1cc(Nc2cc(NC(=O)c3c(Cl)cccc3Cl)ccn2)nc(N)n1 | inactive | 
